Rows were chosen to be rich in hits. Some 2.8% of all compounds tested hit in one or more screens of this group.
WRN helicase inh – inhibitors of human WRN helicase; Q14191; WRN helicase unwinding, fluorescent forked duplex, kinetic; Potency, µM (top dose mostly 114 µM), for inactives: top-dose activity change, negative = inhibition, most hits filed as inhibitors; 0.46% of 360,000 active; AID 651768; further: potency means the concentration at half of the fitted maximal effect; on the % scale 0 is the no-effect control and ±100 the full control effect; nearly all actives have a fitted effect of over 55% in size
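WRN at 20 nM final preincubated with compound 15 min at room temperature; reaction started with 100 nM fluorophore/quencher forked duplex oligonucleotide and 2 mM ATP final. Unwinding followed kinetically by red fluorescence (ex 525, em 598 nm).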
Pol eta inh – DNA polymerase eta (human) inhibition; recombinant Pol eta, fluorescent DNA replication assay; Potency, µM (highest dose often 114 µM), for inactives: top-dose activity change, negative = inhibition, actives largely listed as inhibitors; 1.2% of 390,000 active; AID 588591; further: potency means the concentration at half of the fitted maximal effect; on the % scale 0 is the no-effect control and ±100 the full control effect
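Pol eta (10 nM) was preincubated with compounds for 15 min at room temperature, after which fluorescent replication substrate (50 nM final) was added to start the reaction. Fluorescence was read kinetically at 0 and 10 min.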
PI5P4Ka inh – PI5P4K alpha (human) kinase inhibition. P48426. PI5P4Kalpha enzyme, ADP-Glo luminescence, 60 min; hits give low values. max response, %. 1.2% of 330,000 active. AID 652105; active means max response of -50% or lower; inconclusive means between -30% and -50%; inactive means -30% or higher; further: value at the top dose of about 77 µM; on the % scale 0 is the no-effect control and ±100 the full control effect
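ADP-Glo luminescence end-point after a 60 min room-temperature kinase reaction. PI5P4Kalpha and substrate in HEPES pH 7.4 buffer with EGTA, 0.1% CHAPS and 5% DMSO; ATP at 5 microM final.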
Pol iota inh – inhibitors of human DNA polymerase iota; Pol iota fluorescent replication assay, 10 min; Potency, µM (doses to about 115 µM), inactives show at the top dose activity, negative = inhibition, actives largely listed as inhibitors; 1% of 390,000 active; further: potency means the concentration at half of the fitted maximal effect
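Fluorescent replication assay read twice, at 0 min and 10 min after adding 50 nM (final) substrate. Enzyme (10 nM) and compounds were first incubated 15 min at room temperature; enzyme-free buffer wells were negative controls.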
POLB inh – inhibitors of human DNA polymerase beta | P06746 | Pol beta primer extension/strand displacement, fluorescence kinetic | Potency, µM (series often up to 114 µM), inactives show at the highest dose activity change, negative = inhibition, actives largely listed as inhibitors | 1.3% of 340,000 active; further: potency means the concentration at half of the fitted maximal effect; on the % scale 0 is the no-effect control and ±100 the full control effect
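Reaction started by 50 nM substrate onto compound-treated Pol beta (10 nM, 15 min preincubation, room temperature); plates read at 0 min and 10 min. Normalized concentration-effect data fitted by four-parameter Hill equation.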
POLK inh – DNA polymerase kappa (human) inhibition | AID 588579 | purified Pol kappa, fluorescent DNA synthesis assay, 10 min | Potency, µM (doses to about 107 µM), for the others: top-dose activity, negative = inhibition, usual class: inhibitors | 0.53% of 400,000 active; further: potency means the concentration at half of the fitted maximal effect; on the % scale 0 is the no-effect control and ±100 the full control effect
Target sequence (Q9UBT6 whole entry, looked up): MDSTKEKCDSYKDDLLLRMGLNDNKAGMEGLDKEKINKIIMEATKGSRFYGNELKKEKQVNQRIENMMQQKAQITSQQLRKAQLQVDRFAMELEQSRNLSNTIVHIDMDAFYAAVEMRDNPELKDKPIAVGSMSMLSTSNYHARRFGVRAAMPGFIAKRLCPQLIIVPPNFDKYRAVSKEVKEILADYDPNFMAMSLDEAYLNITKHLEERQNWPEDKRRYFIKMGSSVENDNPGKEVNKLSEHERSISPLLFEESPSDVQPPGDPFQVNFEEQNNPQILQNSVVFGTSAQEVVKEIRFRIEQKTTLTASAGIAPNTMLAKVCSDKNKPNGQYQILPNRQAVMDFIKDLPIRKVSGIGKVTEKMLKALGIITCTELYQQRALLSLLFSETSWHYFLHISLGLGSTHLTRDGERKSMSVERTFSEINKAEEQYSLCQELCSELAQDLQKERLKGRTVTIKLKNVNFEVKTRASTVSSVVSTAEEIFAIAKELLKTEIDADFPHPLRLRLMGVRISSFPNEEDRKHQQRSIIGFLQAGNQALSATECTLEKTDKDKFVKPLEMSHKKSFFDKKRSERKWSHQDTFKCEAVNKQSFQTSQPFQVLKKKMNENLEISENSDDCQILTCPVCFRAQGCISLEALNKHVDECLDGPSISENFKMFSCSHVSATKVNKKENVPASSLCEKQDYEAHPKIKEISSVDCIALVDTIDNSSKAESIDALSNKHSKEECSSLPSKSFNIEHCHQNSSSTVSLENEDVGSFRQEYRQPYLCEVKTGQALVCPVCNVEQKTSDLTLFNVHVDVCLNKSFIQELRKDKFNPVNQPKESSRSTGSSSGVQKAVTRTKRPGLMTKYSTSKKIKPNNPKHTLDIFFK
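50 nM final substrate added after 15 min RT preincubation of 10 nM Pol kappa with compound; fluorescence read at 0 and 10 min.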
* = called active by the depositor; ? = inconclusive; . = no result shown; [ ] = dose if it differs, or a comment. Unless noted, the call rests on the fitted dose curve; in most records, active means well fitted curve in the direction sought with a large enough effect; inconclusive means small, poorly fitted or top-dose-only effect, or another doubt; inactive means no such curve, though single readings can be large; an effect the other way counts as inactive or inconclusive.

SMILES | WRN helicase inh | Pol eta inh | PI5P4Ka inh | Pol iota inh | POLB inh | POLK inh
COc1cc(/C=N\NC(=O)c2ccc(-c3ccccc3)cc2)cc(Br)c1O | -29% | ? | ? | ? | 40µM* | -39%
O=c1ccn2c(n1)SC(c1ccccc1)C2 (stereo not drawn) | -3% | -23% | 3 | . | . | .
CCN1CCN(C(=O)c2cc(-c3ccco3)nc3ccccc23)CC1 | -15% | 35µM* | -19 | 40µM* | . | ?
CN(C)C(=O)c1cccc(-c2cnc3c(NC=O)cc(-c4ccccc4Cl)cn23)c1 | -31% | . | -65* | . | . | .
COC(=O)c1cc(S(=O)(=O)N2CCOCC2)c(Cl)cc1N1CCOCC1 | 1% | -6% | 1 | 18% | 4% | 2%
Cc1c(C(=O)O)sc2nc(/C=C/c3cccc(O)c3)[nH]c(=O)c12 | ? | 35µM* | -77* | ? | -2% | -13%
Oc1cc(Br)ccc1C=Nc1ccc(N2CCCCC2)cc1 | -2% | -13% | 3 | 20% | 13% | -3%[60.1 µM]
C/C(N)=C(/C#N)C(=O)CSc1nc2ccccc2c(=O)n1Cc1ccc(C)cc1 | -15% | -11% | -8 | ? | 5% | -25%
COc1ccc2nc(NC(=O)c3nc(SCc4ccccc4F)ncc3Cl)sc2c1 | . | -15% | . | 8% | 1% | ?
CN(C)c1ccc(N=Cc2ccnc3ccccc23)cc1 | . | . | . | ? | . | 2%
COc1ccc(CN2C(=O)Cc3c2nc(N)c2c(N)nc(N4CCOCC4)c(C#N)c32)cc1 | 8% | ? | ? | 7.9µM* | 19% | 0%
N#Cc1ccc(C(=O)NCc2ccc3c(c2)CCN3C(=O)c2ccc(F)cc2)cc1 | . | -23% | . | 18% | -1% | -5%[60.1 µM]
CCCc1cnc(N2CCN(C(=O)c3c(-c4ccccc4)noc3C)CC2)nc1 | -2% | -18% | 4 | 0%[58.9 µM] | -14% | -7%
CCOC(=O)C1CCN(C(=O)c2cc3ccc4ccc(C)[nH]c4c3n2)CC1 | . | -16% | . | 17% | 15% | 0%
Cc1ccc(/C=N/NC(=O)C(O)c2ccccc2)o1 (stereo not drawn) | -5% | -18% | 1 | 11% | 7% | -10%
Cc1cccc(C)c1NC(=O)Cc1cccs1 | -32% | ? | ? | ? | 40µM* | -14%
COc1ccc(-n2ccc(=O)c(C(=O)Nc3ccc(S(=O)(=O)Nc4nccs4)cc3)n2)cc1 | -24% | -15% | -6 | ? | ? | -13%
Cc1ccc(-c2csc3nc(SCC(=O)Nc4ccc(Cl)c(C(=O)O)c4)[nH]c(=O)c23)cc1 | ? | 40µM* | -78* | ? | ? | -40%
CCOc1ccc(-c2cn3c(n2)sc2cc(C(=O)NCCCN(CC)CC)ccc23)cc1 | . | ? | . | 0% | 17% | -22%
CCN(CC)S(=O)(=O)c1ccc(N=Nc2c(C)[nH]n(C(N)=S)c2=O)cc1 | 0% | 7% | ? | 24% | 40µM* | -3%
Cc1ccc(NC(=O)CS(=O)CC(=O)Nc2ccc3c(c2)OCO3)cc1Cl (stereo not drawn) | -10% | ? | -22 | ? | 50µM* | -29%
Clc1ccc(Nc2nc(NCc3ccco3)nc3nccnc23)cc1 | . | . | . | 25% | . | 0%
COc1ccc(C2=Nn3c(nnc3-c3ccccc3F)SC2)cc1OC1CCOC1 (stereo not drawn) | . | -7% | . | -18% | . | ?
Cc1ccc(C)c(N2CCN(C3(c4ccccc4)C(=O)c4ccccc4C3=O)CC2)c1 | . | -16% | . | -15% | 11% | -4%
Cc1ccc(NC(=S)NC(=O)/C=C/c2ccco2)c(O)c1 | -19% | ? | -54* | ? | 18µM* | ?
SMILES | WRN helicase inh | Pol eta inh | PI5P4Ka inh | Pol iota inh | POLB inh | POLK inh
Cc1cccc(-c2cc3nc(C)cc(C)n3n2)c1 | -30% | 4% | -3 | 13% | -17% | -1%
CCOC(=O)CSC1=C(C#N)C(=O)NC(c2ccc(OC)c(OC)c2)S1 (stereo not drawn) | -12% | 3% | -72* | ? | 18% | -12%
CCC(/C=C1\Sc2ccc(OC)cc2N1CC)=C\c1sc2ccc(OC)cc2[n+]1CCCS(=O)(=O)[O-] | 32% | ? | ? | 121% | 8.9µM* | 23%[60.1 µM]
COc1cc(C)c(Cl)cc1S(=O)(=O)n1cnc2ccccc21 | -11% | -12% | . | 9% | 89µM* | -19%
O=C(CNC(=O)C(c1ccccc1)c1ccccc1)OCC(=O)c1ccc2ccccc2c1 | . | . | . | 10% | . | -9%
S=C(Nc1ccc(Cl)c(Cl)c1)N1CCCC1 | 9% | -8% | -8 | 38% | -13% | 2%
CC(CCc1ccco1)NC(=O)CCc1nnc2ccc(NCc3ccc(Cl)cc3)nn12 (stereo not drawn) | -3%[11.6 µM] | -2% | 2 | 25µM* | 40% | 79µM*
Cc1cc(C)c(S(=O)(=O)/N=C2/C=C(SCC(=O)O)C(=O)c3ccccc32)cc1C | 18µM* | 20µM* | ? | 6.3µM* | ? | -14%
NC(=S)N=Nc1c(O)cc(O)c2[nH]c(=O)ccc12 | 16µM* | 1.8µM* | -72* | 3.2µM* | . | ?
O=C(O)C(Cc1ccc(Cl)cc1)NS(=O)(=O)c1ccc(Cl)cc1 (stereo not drawn) | 0% | -20% | -1 | 38% | 13% | -4%
CC(C)(C)NC(=O)CSc1nc2ccc(NC(=O)CSc3nnnn3Cc3ccccc3)cc2s1 | 2% | -13% | -20 | 22% | 10% | -4%
Cc1cc(C)cc(OCC(=O)NCc2nc(-c3ccccc3)no2)c1 | -6% | -8% | . | 89µM* | -29% | -10%
COc1ccc(OC)c(C2CC(=O)N3CN(c4ccccc4)CSC3=C2C#N)c1 (stereo not drawn) | -3% | -23% | -85* | 26% | 3% | -5%
COc1ccc(/C=N/NC(=O)c2ccc(=O)[nH]n2)cc1OC | -3%[57.1 µM] | ? | -3 | 100µM* | 7.9µM* | ?
O=C(N/N=C/C=C/c1ccco1)c1ccncc1 | -2%[11.6 µM] | -2% | -28 | 16µM* | 39% | 79µM*
O=C(CSc1cccc2cccnc12)N/N=C/c1cccc(O)c1 | -2% | 8% | -3 | -8% | -10% | -24%
CSc1nsc2nc(=O)c(/C=C3\C(C)=Nc4ccc(C)cc43)c(N)n12 | ? | ? | -68* | 9% | -9% | -15%
C=CCc1ccccc1OCC(O)CN1CCN(c2ccccc2)CC1 (stereo not drawn) | . | -18% | . | 79µM* | -5% | ?
Cn1nnnc1Sc1ncnc2scc(-c3ccc(Br)cc3)c12 | . | -3% | . | ? | . | -14%
Cc1cccc(N2CCN(C(=O)CN3C(=O)COc4ccc(S(=O)(=O)N5CCCC5)cc43)CC2)c1C | . | -11% | . | 54% | 21% | -10%
COc1cc(/C=C/C(=O)OCC(=O)Nc2ccc(S(N)(=O)=O)cc2)ccc1O | -14% | 50µM* | -23 | ? | 1% | ?

Compound activity (PubChem BioAssay)
